# According to PubChem BioAssay AID1347076 (National Center for Advancing Translational Sciences (NCATS), 2019):
# About 13,000 (3.2%) of roughly 400,000 compounds were called active. Not shown: some 18% with an inconclusive outcome. Calls follow the shape of the dose curve; as a rule, active = well fitted cell-killing curve with a large enough effect; inconclusive = small, poorly fitted or top-dose-only effect, or effect the other way; inactive = flat fitted curve, though single readings scatter. Shown is part of a subset that was picked to be rich in actives.
# Test: qHTS assay for MDR1-selective chemotherapeutics: Primary screen using the drug-selected MDR subline cells KB-V1; also: nearly all actives have a fitted effect of over 60% in size
# Conditions: KB-V1 MDR cells viability, CellTiter-Glo, 72 h; series mostly up to 46.1 µM; activity change, negative = cytotoxicity: at the top concentration
# Procedure, shortened: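 KB-V1, DMEM (no phenol red) + 10% FBS; cpd pin-transferred, titration series; 72 h, 37 degrees C; CellTiter-Glo, luminescence. Data normalized, curve-fit.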
# % is scaled to controls: 0 for no effect and ±100 for the full control effect; potency is read from the fitted curve at half-maximal effect.
SMILES,Potency,"activity change, negative = cytotoxicity"
Cc1ccc(S(=O)(=O)N[C@H](CO)C(C)C)cc1,–,-2.47% (inactive)
COc1ccc(NC(=O)CN2C(=O)NC(C)(c3ccccc3)C2=O)cn1 (stereo not given),–,19% (inactive)
Cc1ccc(OCC(=O)NC(C)c2ccccc2)cc1C (stereo not given),–,17.2% (inactive)
O=C(c1cc(-c2ccc(Cl)cc2)on1)N1CCN(c2ccccc2)CC1,–,-1.64% (inactive)
Cc1cccc(C)c1NC(=O)CNC(=O)c1ccc(N2CCOCC2)c([N+](=O)[O-])c1,–,9.61% (inactive)
COc1ccc(C(=O)N[C@H](C(=O)NCc2ccccc2)C(C)C)cc1,–,0% (inactive)
Cc1ccc(CN(C)CC(=O)Nc2cccc([N+](=O)[O-])c2)o1,–,0% (inactive)
CC(C)Sc1oc(-c2cccs2)nc1S(=O)(=O)c1ccc(Cl)cc1,–,-19.7% (inactive)
O=C(Nc1ccc(S(=O)(=O)Nc2ncccn2)cc1)c1cncc(Br)c1,–,0% (inactive)
CCc1nn(CC(=O)Nc2cccc(C)c2C)c(=O)c2cc3sccc3n12,–,2.25% (inactive)
C/C=C/c1ccc(OCC(=O)OCC(=O)Nc2c(C)nn(-c3ccccc3)c2C)c(OC)c1,–,4.6% (inactive)
CCOc1ccc(CCN2C(=O)C(=O)N([C@@H](CC(C)C)CN3CCC[C@H]3CN3C(=O)C(=O)NC[C@@H]3Cc3ccccc3)C[C@@H]2CC(C)C)cc1,–,-16.9% (inactive)
CC(=O)N1C[C@@H](CO)[C@@H](N(C)C(=O)c2ccco2)C[C@H]1c1ccccc1,–,12.2% (inactive)
O=c1[nH]c(N2CCN(Cc3ccc4c(c3)OCO4)CC2)nc2c1CCCC2,–,0.611% (inactive)
C[C@@H]1CN([C@@H](C)CO)S(=O)(=O)c2ccc(C#Cc3cccc(F)c3)cc2O[C@H]1CN(C)S(=O)(=O)c1cn(C)cn1,–,9.43% (inactive)
Cc1cc(C)c2[nH]c(=O)c(CN(Cc3ccccc3)C(=S)NCCCN(C)C)cc2c1,–,20.3% (inactive)
CC1(C(=O)NS(=O)(=O)c2ccccc2)CCN1C(=O)Cc1ccc(-c2ccccc2)cc1 (stereo not given),–,2.72% (inactive)
Cc1c(Cl)cccc1NC(=O)Nc1ccc(C(=O)N2CCCC2)cc1,16.4 µM (active),–
O=C(NC1CCN(Cc2ccccc2)CC1)c1cc(Br)c(Br)[nH]1,–,-26.5% (inactive)
OC[C@@H]1CN(Cc2cccs2)C[C@H](n2cnc3c(Nc4ccccc4)ncnc32)O1,–,-0.405% (inactive)
CC1CCN(C(=O)c2ccc(CSc3ccc(Cl)cc3)cc2)CC1,18.4 µM (active),–
Nc1cc(C(F)(F)F)ccc1N1CCOCC1,20.6 µM (active),–
COc1ccc(-n2nnnc2SCc2nc(N)nc(N3CCOCC3)n2)cc1,–,-2.46% (inactive)
CCc1ccc(S(=O)(=O)N/N=C\c2ccc([N+](=O)[O-])o2)cc1,–,7.82% (inactive)
COc1ccc(NC(=O)CSc2nc(NS(=O)(=O)c3ccc(C)cc3)cc(=O)[nH]2)cc1,3.66 µM (active),–

SMILES,Potency,"activity change, negative = cytotoxicity"
CCC(=O)N1Cc2cc(C(=O)NCc3cccc(F)c3)nc(-c3cccc(C4=CCCC4)c3)c2[C@H]1CCO,–,5.37% (inactive)
CCOc1ccc(CN(Cc2ccco2)S(=O)(=O)c2ccc(-n3cnnn3)c(OC)c2)cc1,–,0% (inactive)
O=C(NC(=O)c1ccccc1)Nc1ccccc1O,–,13.8% (inactive)
Cc1ccc(Oc2cc(NC(=O)CCCn3nc(C)c([N+](=O)[O-])c3C)cc([N+](=O)[O-])c2)cc1,10.3 µM (active),–
COC(=O)N(C)C[C@@H]1OCc2cnnn2CCCC(=O)N([C@@H](C)CO)C[C@@H]1C,–,0.072% (inactive)
CCN1C(=O)[C@@H]2[C@@H]3CN(S(=O)(=O)c4ccccc4C)[C@@H](c4ccc(Cl)cc4)[C@@H]3C(=O)C[C@@H]2C1=O,–,3.41% (inactive)
CCOC(=O)c1c(NC(=O)Cc2coc3ccc(CC)cc23)sc2c1CCC2,–,-15.3% (inactive)
N#CC1=C(SCc2ccccc2)NC(=O)C(C#N)C12CCCC2 (stereo not given),14.6 µM (active),–
CCC(=O)N1CCc2cc(S(=O)(=O)NC(Cc3ccccc3)C(=O)NCc3ccccc3)ccc21 (stereo not given),–,4.74% (inactive)
COc1ccccc1CNC(=O)CCn1c(=O)sc2ccccc21,–,-7.38% (inactive)
Cc1ccccc1Cn1nc(C)c(NC(=O)c2cc(-c3ccc(F)cc3)on2)c1C,–,-2.23% (inactive)
CCc1ccc(-n2nc(C)c3c(C)cc(=O)n(CC(=O)Nc4ccc(F)cc4C)c32)cc1,–,2.18% (inactive)
CCOC(=O)c1c(NC(=O)CSc2cn(CC)c3ccccc23)sc2c1CCC2,–,19.3% (inactive)
Cc1cccc(NC(=O)c2ccc([N+](=O)[O-])o2)c1,18.4 µM (active),–
O=c1cc(CSc2ncn[nH]2)[nH]c2ccc(F)cc12,–,3.56% (inactive)
CCC(=O)N1CCc2cc(Br)cc(S(=O)(=O)CCC(=O)NCc3ccccc3OC)c21,–,24.4% (inactive)
Cc1ccccc1NC(=O)C1CCN(C(=O)NC2CCCCC2)CC1,–,-21.8% (inactive)
CN(C)c1ccc(/C=C/c2sc3ccccc3[n+]2CCCCBr)cc1,–,-5.39% (inactive)
Cc1cccc(CC(=O)Nc2cccc(-c3cn4cccnc4n3)c2)c1,–,11.6% (inactive)
COc1cc(C(=O)OC(C)C(=O)NCC2CCCCC2)cc(NC(=O)c2ccco2)c1OC (stereo not given),20.6 µM (active),–
Cc1ccc(-n2c(C)cc(/C=N/Nc3ccc([N+](=O)[O-])cn3)c2C)c(C)c1,–,-22.1% (inactive)
CCOC(=O)c1c(NC(=O)COC(=O)c2ccc(S(=O)(=O)C(F)F)cc2)sc(C(=O)N(C)C)c1C,–,-11.7% (inactive)
COc1cccc(OC)c1C(=O)Nc1sc2c(c1C(N)=O)CCCC2,–,-18.8% (inactive)
O=S(=O)(NCc1ccco1)c1cnc(Cl)c(Cl)c1,inactive,–
CCc1nn(CCCN2CCN(c3cccc(Cl)c3)CC2)c(=O)n1CCOc1ccccc1,6.51 µM (active),–

SMILES,Potency,"activity change, negative = cytotoxicity"
CCCNC(=O)C1(C)CCN(C(=O)c2ccccc2OC(F)(F)F)C1 (stereo not given),–,16.4% (inactive)
CN1CCN(CCCCOc2cccc3ccccc23)CC1,–,-7.19% (inactive)
CCc1ccc(CNC(=O)C2CCCN(c3nc4ccccc4o3)C2)cc1 (stereo not given),14.6 µM (active),–
O=C(c1ccc(Cn2cc([N+](=O)[O-])cn2)o1)N1CCCC1,–,-1.32% (inactive)
Cc1ccc2nc(-c3ccc(O)cc3)c(Nc3ccc4c(c3)OCO4)n2c1,–,12.8% (inactive)
CCOC1=C2CN(S(=O)(=O)c3ccc(C)cc3)[C@H](c3cccs3)C[C@H]2[C@H]2C(=O)N(c3ccccc3)C(=O)[C@H]2C1,–,14.3% (inactive)
COc1ccccc1Cc1c(-c2ccc(Cl)cc2)nc2ccc(Cl)cn12,–,-5.46% (inactive)
O=C(NC(c1ccc(Cl)cc1)c1cnccn1)C1CCN(Cc2ccc(Cl)cc2)CC1 (stereo not given),–,-6.8% (inactive)
Cc1ccc2cccc([N+](=O)[O-])c2n1,–,8.04% (inactive)
CCOc1ccc(-c2n[nH]c(=S)n2/N=C/c2cc3c(cc2[N+](=O)[O-])OCO3)cc1,–,-20.5% (inactive)
C[C@@H]1CN([C@@H](C)CO)C(=O)c2c(c3ccccc3n2C)-c2ccccc2CO[C@H]1CN(C)C(=O)C1CC1,–,2.91% (inactive)
O=C(NCCc1ccccc1)c1ccc2c(c1)N(Cc1ccccc1)CCS2,–,-0.57% (inactive)
O=C(Nc1ncccc1O)c1ccc(S(=O)(=O)N2CCCC2)cc1,–,-28.8% (inactive)
Cc1ccc(OCC(=O)NC(C)c2ccccc2)c([N+](=O)[O-])n1 (stereo not given),–,-8.09% (inactive)
CN(CC(=O)Nc1cccc(F)c1)CC(=O)Nc1cccc([N+](=O)[O-])c1,11.6 µM (active),–
COc1ccc2[nH]c(=O)c(CN(Cc3nnnn3CCc3ccccc3)CC3CCCO3)cc2c1 (stereo not given),–,-18.1% (inactive)
Cc1cccc(COc2ccccc2/C=N/Nc2ccc([N+](=O)[O-])cc2)c1,16.4 µM (active),–
Cc1noc(C)c1NC(=O)N(C)C[C@@H]1Oc2cc(Br)ccc2S(=O)(=O)N([C@@H](C)CO)C[C@H]1C,–,12.1% (inactive)
COc1ccc(Cn2cc(C(=O)c3ccc(C)cc3)c(=O)c3cc(OC)c(OC)cc32)cc1,–,19.4% (inactive)
CCOC(=O)C1(CCOc2ccccc2)CCN(Cc2cc(OC)c(O)cc2Cl)CC1,–,-24.4% (inactive)
CCCCCC(=O)N1C[C@H](O)[C@@H](n2cc(COC(=O)c3ccccc3)nn2)C[C@@H]1c1ccc(C)cc1,–,8.62% (inactive)
CCOc1ccc(NS(=O)(=O)c2ccc(C(=O)NCC3CCCO3)cc2)cc1 (stereo not given),–,-27.3% (inactive)
OC[C@H]1O[C@@H](c2nc(-c3nc(-c4ccc(F)cc4)no3)cs2)[C@H](O)[C@@H](O)[C@H]1O,–,-0.61% (inactive)
CCCC(=O)N1CCC1(C)C(=O)NCc1ccc(SC)cc1 (stereo not given),–,-29.3% (inactive)
CCCNC(=O)c1cc(C2CCCCN2C(=O)OC)on1 (stereo not given),–,6.18% (inactive)

SMILES,Potency,"activity change, negative = cytotoxicity"
O=C(c1ccc(S(=O)(=O)NCc2ccco2)cc1)N1CCN(c2ccccc2)CC1,–,-12.4% (inactive)
CCOc1ccccc1Nc1nnc(SCC(=O)NCC2CCCO2)s1 (stereo not given),–,-9.76% (inactive)
CC(C)CNS(=O)(=O)c1ccc(CCC(=O)NCc2ccc(Cl)cc2)cc1,–,-5.32% (inactive)
Cc1nnc(-c2ccc(Oc3ccc(C)c(C)c3)c([N+](=O)[O-])c2)o1,14.6 µM (active),–
CSc1ccc(CN2CCC2(C)C(=O)NCc2ccccc2Br)cc1 (stereo not given),–,-11.6% (inactive)
O=C(O)C(=Cc1ccc([N+](=O)[O-])cc1)CCc1ccccc1,–,2.87% (inactive)
COc1cc(CNC(=O)c2cc3n(n2)CCCN(Cc2cccc(F)c2)C3=O)cc(OC)c1OC,–,1.03% (inactive)
CCCN(Cc1cc2cccc(C)c2[nH]c1=O)S(C)(=O)=O,–,0% (inactive)
CCCc1c(C)nc2scc(-c3ccc(Cl)cc3)n2c1=O,inactive,–
COc1cc2c3c(c1)/C(=C1/SC(=S)NC1=O)C(=O)N3C(C)(C)C=C2C,9.2 µM (active),–
CC(=O)c1c(C)[nH]c(C(=O)COC(=O)c2cccc(S(=O)(=O)N(C)c3ccccc3)c2)c1C,11.6 µM (active),–
CN(Cc1ccccc1)C(=O)c1cn(C)c2ccc(S(=O)(=O)N3CCCCC3)cc2c1=O,–,17.2% (inactive)
O=C(COC(=O)Cc1ccc(Cl)cc1Cl)NCc1ccco1,–,12.7% (inactive)
COc1ccc(C(=O)NNS(=O)(=O)c2ccc(C)cc2)cc1,–,10.3% (inactive)
COc1ccc(-c2ccc3ncnc(NCc4cccs4)c3c2)cc1OC,–,12.9% (inactive)
COc1ccc(CCNC(=O)/C(C#N)=C2\N=C(NC(=O)c3cccs3)c3ccccc32)cc1,10.3 µM (active),–
COc1ccc(-c2cc3nc(NCCOc4ccccc4)ccn3n2)cc1,–,-1.29% (inactive)
Cc1ccc(NC(=O)C2(N3CCC3=O)CCCCC2)cc1,–,1.95% (inactive)
COc1cccc(NC(=O)N(C)C[C@@H]2Oc3ncc(Br)cc3C(=O)N([C@@H](C)CO)C[C@H]2C)c1,–,-16.2% (inactive)
c1c2c(cc3sc(N4CCCCC4)nc13)OCCO2,20.6 µM (active),–
O=C(Cn1cnc2c(cnn2-c2ccccc2)c1=O)NCc1ccccc1,5.17 µM (active),–
Cc1ccc2[nH]c(=O)c(COC(=O)c3ccccn3)cc2c1,16.4 µM (active),–
CCOC(=O)N1CCN(C(=O)C[C@@H]2C[C@@]3(C(=O)OC)CCCCC=C3N(CCC3=CCCCC3)C2=O)CC1,–,0% (inactive)
COC(=O)C(C)Oc1ccc2c(c1)O/C(=C\c1cccc(Br)c1)C2=O (stereo not given),–,12.6% (inactive)
COC(=O)[C@]12CCCCC=C1N(Cc1cccc3ccccc13)C(=O)[C@H](CC(=O)N1CCOCC1)C2,–,-6.11% (inactive)
